About 8,800 targets were measured; listed, in parts, are those with a hit and a random draw of the rest. About 0.5% of all pairs of compound and target were hits. Values without a mark were called inactive.
What was measured:
Assay in all cases: log2 fold change, soluble protein after heating vs DMSO (PISA); higher = thermal stabilisation; K562 lysate, 10 uM; active = over 0.2 and 3.5 SD of the protein, either way, in both replicates (recomputed)
[1] = compound: Cc1cn(-c2cc(NC(=O)c3ccc(C)c(Nc4nccc(-c5cccnc5)n4)c3)cc(C(F)(F)F)c2)cn1 [nilotinib]
Outline: (§1)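 Following dounce homogenisation of K562 pellets in PBS pH 7.4 with 1 mM MgCl2, crude extract at 1 mg/mL protein was incubated for 30 min with 10 μM compound. Aliquots were then heated for 3 min over 48°C-58°C and pooled, NP-40 was added to 0.5% at 4°C, and soluble protein was recovered as the supernatant at 21,000xg for 90 min. Channel-sum-equalised TMTpro 16plex LC-MS/MS quantified this protein. Each value, from duplicates, is a log-two fold change in thermal stability relative to solvent controls.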

[2] = compound: Cc1nc(Nc2n[nH]c3c2CN(C(=O)N[C@H](CN(C)C)c2ccccc2)C3(C)C)c2sccc2n1
Outline: as §1

[3] = compound: Cc1nc(Nc2ncc(C(=O)Nc3c(C)cccc3Cl)s2)cc(N2CCN(CCO)CC2)n1 [dasatinib]
Outline: as §1

[4] = compound: Cc1ncc(-c2ccnc(Nc3ccc(S(C)(=O)=O)cc3)n2)n1C(C)C
Outline: as §1

[5] = compound: Cn1cc(-c2ccc3c(c2)CCN3C(=O)Cc2cccc(C(F)(F)F)c2)c2c(N)ncnc21
Outline: as §1

[6] = compound: Cn1cc(CNCC2CCN(c3ncc(C(=O)NO)cn3)CC2)c2ccccc21 [quisinostat]
Outline: as §1

[7] = compound: Cn1cncc1[C@@](N)(c1ccc(Cl)cc1)c1ccc2c(c1)c(-c1cccc(Cl)c1)cc(=O)n2C [tipifarnib]
Outline: as §1

[8] = compound: NC(=O)Nc1cc(-c2cccc(F)c2)sc1C(=O)N[C@H]1CCCNC1
Outline: as §1

[9] = compound: NC(=O)c1cnc(N[C@@H]2CCCC[C@@H]2N)nc1Nc1cccc(-n2nccn2)c1
Outline: as §1

[10] = compound: NC1(c2ccc(-c3nc4ccn5c(=O)[nH]nc5c4cc3-c3ccccc3)cc2)CCC1
Outline: as §1

Sequence of UniProt P61586 (P61586 whole entry, looked up): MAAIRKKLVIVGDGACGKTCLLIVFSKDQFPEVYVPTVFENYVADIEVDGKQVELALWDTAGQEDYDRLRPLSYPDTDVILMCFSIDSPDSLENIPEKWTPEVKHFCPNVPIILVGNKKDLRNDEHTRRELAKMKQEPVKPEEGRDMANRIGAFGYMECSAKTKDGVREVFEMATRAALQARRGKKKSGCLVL
Sequence of UniProt Q9UKL0 (Q9UKL0 whole entry, looked up): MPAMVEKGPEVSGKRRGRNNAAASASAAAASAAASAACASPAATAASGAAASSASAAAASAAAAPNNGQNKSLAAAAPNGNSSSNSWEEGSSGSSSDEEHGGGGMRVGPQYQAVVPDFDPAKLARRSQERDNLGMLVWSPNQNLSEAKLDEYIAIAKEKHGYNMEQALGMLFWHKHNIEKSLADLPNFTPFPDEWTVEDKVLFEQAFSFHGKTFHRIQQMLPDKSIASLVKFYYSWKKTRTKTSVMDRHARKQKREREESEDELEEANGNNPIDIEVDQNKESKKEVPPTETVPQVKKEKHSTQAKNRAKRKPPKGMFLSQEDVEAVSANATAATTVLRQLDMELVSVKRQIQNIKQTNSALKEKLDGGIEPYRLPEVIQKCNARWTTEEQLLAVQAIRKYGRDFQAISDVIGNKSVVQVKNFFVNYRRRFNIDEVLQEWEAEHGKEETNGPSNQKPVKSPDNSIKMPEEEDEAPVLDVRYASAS
Sequence of UniProt Q9UQR0 (Q9UQR0 whole entry, looked up): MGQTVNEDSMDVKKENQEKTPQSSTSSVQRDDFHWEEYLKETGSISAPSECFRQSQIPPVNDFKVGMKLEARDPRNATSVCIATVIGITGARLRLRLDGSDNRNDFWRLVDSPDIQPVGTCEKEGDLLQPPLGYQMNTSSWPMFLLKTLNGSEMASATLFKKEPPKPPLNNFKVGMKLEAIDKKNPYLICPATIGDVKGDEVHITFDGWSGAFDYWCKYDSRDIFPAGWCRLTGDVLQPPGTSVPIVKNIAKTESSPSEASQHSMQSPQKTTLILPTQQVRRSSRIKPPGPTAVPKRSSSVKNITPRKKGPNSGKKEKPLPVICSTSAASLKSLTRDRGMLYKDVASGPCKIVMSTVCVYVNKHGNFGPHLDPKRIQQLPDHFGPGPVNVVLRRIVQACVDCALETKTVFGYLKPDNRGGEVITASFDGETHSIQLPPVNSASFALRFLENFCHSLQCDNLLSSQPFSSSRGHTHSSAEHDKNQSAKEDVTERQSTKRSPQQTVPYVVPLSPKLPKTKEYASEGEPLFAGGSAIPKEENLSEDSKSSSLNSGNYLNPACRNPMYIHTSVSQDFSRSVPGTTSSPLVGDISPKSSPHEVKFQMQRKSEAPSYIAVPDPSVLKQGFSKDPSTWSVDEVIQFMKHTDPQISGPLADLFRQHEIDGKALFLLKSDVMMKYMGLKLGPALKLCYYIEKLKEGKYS
Sequence of UniProt P18754 (P18754 whole entry, looked up): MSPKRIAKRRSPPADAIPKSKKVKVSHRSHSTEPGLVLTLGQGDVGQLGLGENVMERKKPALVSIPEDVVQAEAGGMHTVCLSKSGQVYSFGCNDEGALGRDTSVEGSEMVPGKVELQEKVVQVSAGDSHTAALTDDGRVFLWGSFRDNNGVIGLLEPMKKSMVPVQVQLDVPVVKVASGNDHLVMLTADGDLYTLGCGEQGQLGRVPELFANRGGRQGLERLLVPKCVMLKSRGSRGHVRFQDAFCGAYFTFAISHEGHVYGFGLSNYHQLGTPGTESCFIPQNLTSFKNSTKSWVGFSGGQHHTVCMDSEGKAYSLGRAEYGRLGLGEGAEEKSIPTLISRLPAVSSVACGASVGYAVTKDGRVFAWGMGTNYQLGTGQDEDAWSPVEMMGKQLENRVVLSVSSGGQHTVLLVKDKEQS
Sequence of UniProt Q6GYQ0 (Q6GYQ0 whole entry, looked up): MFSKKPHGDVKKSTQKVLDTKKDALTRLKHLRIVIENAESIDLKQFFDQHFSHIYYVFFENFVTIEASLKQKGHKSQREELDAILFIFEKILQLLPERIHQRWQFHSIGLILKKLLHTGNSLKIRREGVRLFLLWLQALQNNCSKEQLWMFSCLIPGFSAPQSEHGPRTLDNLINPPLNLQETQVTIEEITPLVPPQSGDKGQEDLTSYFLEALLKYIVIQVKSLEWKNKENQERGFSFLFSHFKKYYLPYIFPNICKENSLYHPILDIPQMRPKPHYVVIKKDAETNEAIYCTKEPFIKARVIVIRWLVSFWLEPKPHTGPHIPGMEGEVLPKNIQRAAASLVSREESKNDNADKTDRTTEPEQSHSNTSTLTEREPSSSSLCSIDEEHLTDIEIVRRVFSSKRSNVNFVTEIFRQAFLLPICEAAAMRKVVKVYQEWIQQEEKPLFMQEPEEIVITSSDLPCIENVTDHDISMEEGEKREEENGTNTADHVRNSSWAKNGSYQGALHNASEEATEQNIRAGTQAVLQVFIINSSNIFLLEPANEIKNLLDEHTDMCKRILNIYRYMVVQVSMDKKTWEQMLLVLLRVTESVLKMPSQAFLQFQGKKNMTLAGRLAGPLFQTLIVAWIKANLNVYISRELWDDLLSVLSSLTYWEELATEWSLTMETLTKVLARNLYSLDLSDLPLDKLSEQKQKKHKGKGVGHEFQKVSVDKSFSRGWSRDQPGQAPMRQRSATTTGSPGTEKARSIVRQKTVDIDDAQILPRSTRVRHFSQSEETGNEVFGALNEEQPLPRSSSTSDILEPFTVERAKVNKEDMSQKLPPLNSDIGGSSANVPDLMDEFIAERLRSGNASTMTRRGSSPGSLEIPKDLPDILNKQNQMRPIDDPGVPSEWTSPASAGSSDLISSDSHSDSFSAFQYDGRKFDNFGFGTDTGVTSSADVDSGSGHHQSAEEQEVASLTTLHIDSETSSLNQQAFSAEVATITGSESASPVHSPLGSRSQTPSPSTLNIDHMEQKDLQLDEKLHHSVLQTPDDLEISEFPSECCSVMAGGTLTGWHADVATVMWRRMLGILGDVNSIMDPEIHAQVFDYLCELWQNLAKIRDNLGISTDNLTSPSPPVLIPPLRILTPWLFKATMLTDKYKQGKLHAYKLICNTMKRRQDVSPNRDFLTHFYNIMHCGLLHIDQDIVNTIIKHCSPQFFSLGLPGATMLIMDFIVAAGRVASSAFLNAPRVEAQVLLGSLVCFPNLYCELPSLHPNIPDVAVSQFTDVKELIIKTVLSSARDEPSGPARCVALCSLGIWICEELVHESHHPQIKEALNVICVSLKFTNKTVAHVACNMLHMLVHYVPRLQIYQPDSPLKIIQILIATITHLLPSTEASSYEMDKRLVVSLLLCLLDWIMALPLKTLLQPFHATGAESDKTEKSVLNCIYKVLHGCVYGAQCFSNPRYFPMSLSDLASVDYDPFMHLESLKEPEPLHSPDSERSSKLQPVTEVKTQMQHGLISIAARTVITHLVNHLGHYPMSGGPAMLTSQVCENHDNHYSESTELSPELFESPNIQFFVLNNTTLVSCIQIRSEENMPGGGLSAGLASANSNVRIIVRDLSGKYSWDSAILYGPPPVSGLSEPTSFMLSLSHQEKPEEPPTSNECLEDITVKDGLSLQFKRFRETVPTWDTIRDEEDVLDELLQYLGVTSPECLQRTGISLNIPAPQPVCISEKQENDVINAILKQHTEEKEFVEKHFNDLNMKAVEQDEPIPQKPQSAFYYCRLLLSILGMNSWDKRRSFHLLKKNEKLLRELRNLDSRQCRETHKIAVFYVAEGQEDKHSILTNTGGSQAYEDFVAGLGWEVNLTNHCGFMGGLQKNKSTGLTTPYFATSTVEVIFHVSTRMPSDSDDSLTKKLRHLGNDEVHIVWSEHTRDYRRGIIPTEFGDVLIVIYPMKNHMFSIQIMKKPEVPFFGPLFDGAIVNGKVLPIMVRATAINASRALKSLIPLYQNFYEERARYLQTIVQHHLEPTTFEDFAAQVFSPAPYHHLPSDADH
Sequence of UniProt Q15287 (Q15287 whole entry, looked up): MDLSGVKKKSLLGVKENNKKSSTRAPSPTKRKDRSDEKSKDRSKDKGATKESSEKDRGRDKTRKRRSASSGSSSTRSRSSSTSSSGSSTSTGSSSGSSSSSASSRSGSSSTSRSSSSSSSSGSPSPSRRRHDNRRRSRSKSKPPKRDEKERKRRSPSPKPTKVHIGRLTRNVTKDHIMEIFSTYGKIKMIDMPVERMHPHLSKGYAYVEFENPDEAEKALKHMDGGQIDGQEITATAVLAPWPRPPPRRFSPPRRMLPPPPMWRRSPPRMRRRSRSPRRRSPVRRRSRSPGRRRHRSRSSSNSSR
Sequence of UniProt Q99708 (Q99708 whole entry, looked up): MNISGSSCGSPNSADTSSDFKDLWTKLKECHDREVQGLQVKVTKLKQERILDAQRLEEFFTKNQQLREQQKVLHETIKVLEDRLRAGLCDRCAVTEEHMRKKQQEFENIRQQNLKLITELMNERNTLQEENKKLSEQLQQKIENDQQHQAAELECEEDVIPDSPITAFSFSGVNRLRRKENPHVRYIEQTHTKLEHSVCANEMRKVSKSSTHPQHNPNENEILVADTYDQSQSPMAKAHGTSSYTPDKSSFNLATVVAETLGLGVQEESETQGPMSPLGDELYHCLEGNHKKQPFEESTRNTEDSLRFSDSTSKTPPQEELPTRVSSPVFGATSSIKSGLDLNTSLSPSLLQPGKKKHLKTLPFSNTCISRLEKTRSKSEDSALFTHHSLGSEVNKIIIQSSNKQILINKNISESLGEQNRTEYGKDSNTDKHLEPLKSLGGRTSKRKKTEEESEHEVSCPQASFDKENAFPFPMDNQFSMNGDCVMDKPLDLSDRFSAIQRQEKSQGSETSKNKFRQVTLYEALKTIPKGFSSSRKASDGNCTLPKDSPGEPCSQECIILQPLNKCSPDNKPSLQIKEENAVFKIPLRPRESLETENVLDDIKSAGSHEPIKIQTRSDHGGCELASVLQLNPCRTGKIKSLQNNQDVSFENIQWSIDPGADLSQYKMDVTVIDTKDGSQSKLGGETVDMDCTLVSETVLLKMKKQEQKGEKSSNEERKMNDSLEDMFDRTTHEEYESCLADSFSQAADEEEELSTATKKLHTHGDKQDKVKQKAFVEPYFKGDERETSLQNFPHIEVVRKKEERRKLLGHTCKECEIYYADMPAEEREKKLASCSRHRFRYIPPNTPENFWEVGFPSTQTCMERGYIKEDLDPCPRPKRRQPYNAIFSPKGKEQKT

| Target | log2 fold change [1] | log2 fold change [2] | log2 fold change [3] | log2 fold change [4] | log2 fold change [5] | log2 fold change [6] | log2 fold change [7] | log2 fold change [8] | log2 fold change [9] | log2 fold change [10] |
| --- | --- | --- | --- | --- | --- | --- | --- | --- | --- | --- |
| SCD (UniProt O00767) | -0.007 | -0.017 | 0.01 | -0.01 | 0.007 | -0.144 | -0.077 | -0.023 | -0.183 | 0.03 |
| RANBP2 (UniProt P49792) | -0.018 | 0.001 | -0.059 | 0.006 | 0.021 | -0.05 | -0.055 | 0.046 | 0.007 | -0.003 |
| RAP1B (UniProt P61224) | 0.032 | 0 | 0.045 | 0.027 | -0.002 | -0.007 | -0.034 | -0.007 | -0.029 | -0.025 |
| SEC13 isoform 3 (UniProt P55735) | -0.02 | 0.038 | -0.01 | 0.031 | 0.02 | 0.079 | -0.014 | 0.006 | 0.006 | -0.006 |
| RHOA (UniProt P61586) | -0.08 | 0.104 | 0.017 | -0.008 | -0.013 | 0.167 | -0.021 | -0.004 | 0.008 | -0.062 |
| RAB3IL1 (UniProt E9PK89) | -0.039 | -0.124 | 0.08 | 0.003 | -0.084 | 0.027 | 0.061 | -0.086 | -0.012 | 0.157 |
| SBF1 isoform 4 (UniProt O95248) | -0.018 | -0.041 | 0.092 | -0.046 | 0.047 | -0.103 | 0.162 | 0.12 | 0.039 | 0.091 |
| RIPK1 (UniProt Q13546) | -0.053 | -0.014 | 0.087 | 0.248 (active) | 0.723 (active) | -0.074 | -0.064 | 0.015 | 0.01 | -0.047 |
| RFC5 (UniProt P40937) | 0.005 | 0.001 | -0.06 | -0.005 | 0.025 | -0.078 | -0.023 | 0.074 | 0.025 | -0.02 |
| RDX (UniProt P35241) | -0.003 | -0.006 | 0.037 | 0.048 | -0.008 | 0.047 | 0.013 | -0.007 | 0.002 | 0.006 |
| RCC1 isoform 2 (UniProt P18754) | 0.024 | -0.024 | -0.071 | 0.021 | 0.034 | 0.001 | -0.011 | 0.027 | -0.02 | -0.043 |
| RNASEL (UniProt Q05823) | -0.034 | 0.035 | -0.014 | -0.013 | 0.02 | -0.06 | -0.016 | 0.042 | 0.026 | -0.064 |
| RALA (UniProt P11233) | -0.04 | -0.001 | 0.017 | -0.04 | -0.018 | 0.004 | -0.041 | 0.033 | 0.038 | -0.003 |
| RNPS1 (UniProt Q15287) | 0.025 | -0.047 | 0.044 | -0.035 | 0.034 | 0.239 (active) | -0.056 | 0.029 | 0.018 | -0.033 |
| RALGAPB (UniProt Q86X10) | -0.022 | 0.029 | -0.026 | 0.026 | 0.015 | -0.048 | -0.021 | 0.053 | -0.019 | -0.044 |
| RANBP6 (UniProt O60518) | 0.039 | -0.036 | -0.002 | -0.071 | 0.049 | -0.063 | -0.072 | 0.055 | 0.062 | -0.06 |
| RAB8B (UniProt Q92930) | -0.136 | -0.011 | -0.038 | -0.033 | -0.096 | -0.035 | 0.075 | 0.019 | 0.099 | 0.029 |
| SAMHD1 (UniProt Q9Y3Z3) | -0.006 | 0.008 | -0.026 | 0.013 | 0.066 | -0.02 | 0.03 | 0.054 | 0.046 | 0.004 |
| RCOR1 (UniProt Q9UKL0) | -0.024 | -0.006 | -0.054 | 0.009 | 0.003 | 0.015 | -0.022 | 0.043 | -0.015 | 0.099 |
| RPS9 (UniProt P46781) | 0.001 | -0.023 | 0.067 | -0.039 | 0.023 | 0.141 | 0.022 | -0.037 | -0.015 | 0.039 |
| RASA3 (UniProt Q14644) | 0.065 | -0.014 | -0.144 | 0.039 | 0.109 | 0.062 | 0.009 | 0.011 | 0.012 | 0.089 |
| SCML2 (UniProt Q9UQR0) | 0.042 | 0.004 | -0.014 | -0.06 | 0.027 | 0.007 | 0.065 | 0.048 | 0.012 | -0.022 |
| RBM4 (UniProt Q9BWF3) | -0.086 | -0.011 | 0.032 | 0.029 | 0.03 | 0.033 | -0.067 | 0.034 | 0.046 | 0.029 |
| RBBP8 isoform 2 (UniProt Q99708) | -0.07 | -0.003 | 0.063 | 0.081 | 0.031 | 0.074 | 0.022 | 0.033 | 0.035 | -0.026 |
| RALGAPA1 isoform 6 (UniProt Q6GYQ0) | -0.05 | -0.044 | -0.018 | -0.066 | 0.071 | -0.15 | 0.019 | 0.039 | 0.052 | -0.08 |
| RPS6KA1 (UniProt Q15418) | -0.037 | 0.204 | -0.113 | 0.078 | 0.031 | -0.045 | 0.002 | 0.256 | 0.093 | -0.028 |
| RPL8 (UniProt P62917) | -0.005 | -0.004 | 0.035 | -0.028 | -0.013 | 0.222 (active) | 0.027 | -0.019 | -0.008 | -0.006 |

From the supplement of paper PMC10849652
